Screens as filed in PubChem BioAssay.
CHX counter – affects cycloheximide protein synthesis inhibition readout, counter-screen | cell reporter, cycloheximide protein synthesis inhibition counterscreen | max response, % | 300,000 tested, 12% active | AID 2314; in the data active means max response mostly above about 13%, no sharp cut-off; inactive means mostly below about 14%; further: read at 38.3 µM for the half of the compounds with a filed dose; 0% is about no effect
AMA1-RON2 inh – disrupts binding of P. falciparum AMA1 to RON2; AlphaScreen AMA1-biotinylated RON2 peptide binding; Potency, µM (series often up to 58.2 µM), for the others: at the highest dose activity change, negative = inhibition, actives largely listed as inhibitors; 360,000 tested, 0.2% active; AID 720542;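 further: potency means the concentration at half of the fitted maximal effect; 0% = vehicle wells and -100% = peptide control; nearly all actives have a fitted effect of over 45% in size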
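AMA1 (3D7) with his tag at 25 nM final met compounds first, then biotinylated RON2 peptide at 25 nM; detection used donor plus acceptor beads, 10 µg/mL apiece, read by AlphaScreen after 30 min at room temperature.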
AmpC no deterg – inhibitors of E. coli AmpC beta-lactamase without detergent | AmpC nitrocefin hydrolysis, absorbance 480 nm, 0.0001% Triton | Potency, µM (top dose mostly 57.1 µM), for the others: top-dose activity change, negative = inhibition, most hits filed as inhibitors | 330,000 tested, 0.52% active | AID 485341;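 further: potency means the concentration at half of the fitted maximal effect; plate controls were no compound for no effect and no enzyme for full effect; nearly all actives have a fitted effect of over 20% in size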
Target sequence (P00811 whole entry, looked up): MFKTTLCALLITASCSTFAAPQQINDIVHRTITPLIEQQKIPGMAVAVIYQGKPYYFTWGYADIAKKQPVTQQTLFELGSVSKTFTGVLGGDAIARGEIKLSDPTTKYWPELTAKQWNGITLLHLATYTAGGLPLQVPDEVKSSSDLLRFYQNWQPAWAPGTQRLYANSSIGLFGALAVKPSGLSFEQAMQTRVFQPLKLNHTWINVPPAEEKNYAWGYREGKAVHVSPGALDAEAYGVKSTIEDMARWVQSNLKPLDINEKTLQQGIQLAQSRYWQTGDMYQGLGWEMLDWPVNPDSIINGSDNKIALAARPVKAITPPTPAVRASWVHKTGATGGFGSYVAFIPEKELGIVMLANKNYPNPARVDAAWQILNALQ
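AmpC (5.3 nM in the dispensed reagent) in 20 mM phosphate pH 7.0 with 0.01% (detergent screen) or 0.0001% Triton X-100 was preincubated with compounds for 15 min at room temperature. Nitrocefin was then added from an 800 uM solution, and hydrolysis was followed at 480 nm.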
Shiga inhibitor – blocks Shiga toxin action in Vero cells. Vero cells, Shiga toxin protein synthesis inhibition reporter. inhibition, % at 38.7 µM. 290,000 tested, 9.2% active; in the data active means inhibition mostly above about 28%, no sharp cut-off; inactive means mostly below about 43%; further: 0% is about no effect
AmpC detergent – AmpC beta-lactamase inhibition with detergent present; P00811; Potency, µM (doses to about 114 µM), for inactives: at the highest dose activity change, negative = inhibition, hits mostly inhibitors; 370,000 tested, 0.041% active; AID 485294; AmpC hydrolysis of nitrocefin, absorbance 480 nm, 0.01% Triton;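 further: potency means the concentration at half of the fitted maximal effect; 0% = no-compound wells and -100% = no-enzyme wells; nearly all actives have a fitted effect of over 25% in size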
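20 mM phosphate pH 7.0 + 0.01% (detergent screen) or 0.0001% Triton X-100; 5.3 nM AmpC reagent; cpd preinc 15 min RT; nitrocefin (800 uM stock) to start; A480 q20 s × 4 min; Activity was normalised to no-enzyme and no-compound control wells.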
SARS PLpro yeast – inhibitors of SARS-CoV papain-like protease in yeast; AID 485353; Potency, µM (highest dose often 32.9 µM), for inactives: at the top dose activity, positive = growth rescue, most hits filed as activators; 330,000 tested, 0.19% active; S. cerevisiae expressing SARS-CoV PLpro, growth rescue; calls by dose curve; further: potency means the concentration at half of the fitted maximal effect; 0% is about no effect; nearly all actives have a fitted effect of over 55% in size
Active calls of the source: *; ? = inconclusive; nt = no result shown; [ ] = remark or other dose. The entries come from a sample that favours hits as a whole. Unless noted, the call rests on the fitted dose curve; in most records, active means well fitted curve in the direction sought with a large enough effect; inconclusive means small, poorly fitted or top-dose-only effect, or another doubt; inactive means no such curve, though single readings can be large; an effect the other way counts as inactive or inconclusive.

SMILES | CHX counter | AMA1-RON2 inh | AmpC no deterg | Shiga inhibitor | AmpC detergent | SARS PLpro yeast
O=C1Nc2ccccc2/C1=C/c1cnc[nH]1 | 1.0 | 78.6% | -13.1% | -6.4 | ? | -13.1%
CCc1nnc(NC(=O)CSc2ncc(-c3ccccc3)[nH]2)s1 | 38.0* | 2.8% | -12.1% | 20.0 | -2.4% | -7.4%
Cc1ccc2nc(-c3ccc(N4C(=O)CC(N5CCCC(C)C5)C4=O)cc3)sc2c1 (stereo not given) | 69.9* | nt | nt | 143.0* | -4.8% | nt
CC(C)(C)C1CCC(=O)N(CCSc2ccccc2)CC1 (stereo not given) | 32.2* | 20.3% | 33.8% | 61.8* | -19.4% | -11.6%
O=C(c1ccccc1)N1CC(COc2ccccc2)OC(c2cccnc2)O1 (stereo not given) | 16.0* | -6.1% | 27.4% | 29.0 | ? | -15.9%
COc1ccc(/C=C/C(=O)O/N=C(\N)c2ccccn2)cc1OC | nt | 49.1% | -0.6% | nt | nt | -3.1%
COc1cc(OC)cc(C(=O)NC(=S)NCc2ccco2)c1 | -2.0 | 0.0% | -25.3% | -14.2 | -4.9% | 14.8%
CN(C)c1ccc(C=C2C=CC=C2)cc1 | nt | 22.4µM* | nt | nt | nt | nt
CC(C)Nc1nc(Cl)nc(Nc2ccccc2)n1 | 39.0* | -0.5% | -25.1% | 52.6* | 1.0% | 14.8%
COc1ccc(OC(=O)COc2cccc(C)c2)cc1 | 6.6 | 0.4% | -18.8% | -10.7 | 1.0% | -1.5%
COCC(=O)N(C)c1nnc(-c2cnccn2)s1 | -1.7 | -15.4% | -9.6% | 15.3 | -0.9% | 3.9%
CCCCC(=O)Nc1sc2c(c1-c1nc3ccccc3s1)CCN(C(C)=O)C2 | -1.7 | nt | 0.501µM* | -1.9 | ? | -5.6%
CCOC(=O)N1CCN(C(=O)C[C@@H]2C[C@@]3(C(=O)OC)CC(C)(C)CC=C3N(Cc3ccc4c(c3)OCO4)C2=O)CC1 | nt | -13.2% | nt | nt | nt | nt
O=c1[nH]c(=O)n([C@H]2C[C@H](O)[C@@H](CO)O2)cc1C(F)(F)F | -2.1 | -0.8% | -18.3% | 11.2 | -9.4% | 6.4%
Cc1ccn2cc(CC(=O)O)nc2c1 | -2.5 | -20.2% | -10.0% | -1.0 | 1.4% | 0.0%
Fc1cc(F)nc(NCc2ccccc2)n1 | -3.7 | 8.6% | -12.3% | -3.7 | 2.6% | -1.8%
O=C(Cc1ccc(Cl)c(Cl)c1)OCC(=O)c1ccc[nH]1 | 3.1 | 6.0% | -27.6% | 16.8 | -8.9% | -13.5%
O=S(=O)(NCc1nc2ccccc2[nH]1)c1ccccc1 | 19.0 | -6.4% | -22.4% | 30.7* | -0.5% | -8.0%
Cn1ccc2c(-c3cccc(C=O)c3F)cc3c(c21)C1CCC3C1 (stereo not given) | nt | -15.3% | nt | nt | nt | nt
c1ccc(Sc2cnc3ccccc3n2)cc1 | 63.7* | 44.9% | nt | 107.7* | 1.9% | nt
COC(=O)c1nnn(-c2nonc2N)c1CSc1nc2ccccc2s1 | 21.0* | -6.4% | -5.4% | 27.3 | -1.0% | 0.3%
CN(CC1CCCN(CCc2ccc(Cl)cc2)C1)C(=O)c1ccc2nc[nH]c2c1 (stereo not given) | 1.8 | -3.8% | 24.4% | -39.1 | -0.1% | -6.8%
CC(C)Cc1cc(C(=O)Nc2cccnc2)no1 | 35.4* | -9.6% | -5.0% | 111.2* | ? | -6.7%
CN(C)c1ccc(/C=C2\C(=O)Nc3ccccc32)cc1 | 76.4* | nt | nt | 78.4* | nt | nt
O=C1Nc2ccccc2C1C(C[N+](=O)[O-])c1ccccc1 (stereo not given) | -2.8 | 5.0% | -23.3% | -8.6 | -0.6% | 0.3%
SMILES | CHX counter | AMA1-RON2 inh | AmpC no deterg | Shiga inhibitor | AmpC detergent | SARS PLpro yeast
CC1Cc2ccccc2N1S(=O)(=O)c1cccc(C(=O)NCCCO)c1 (stereo not given) | 0.6 | 7.0% | 19.0% | 1.0 | -4.7% | -4.6%
COc1ccc(-n2nc(C(=O)NCC(=O)N3CCCCCC3)c3ccccc3c2=O)cc1 | 16.0* | 8.1% | 23.4% | 41.0 | -12.0% | -4.8%
Cc1nnc(NC(=O)CSc2ncc(-c3ccccc3)[nH]2)s1 | 12.8 | -2.6% | -28.6% | 31.4* | ? | 4.4%
CC(C)CC1c2[nH]c3ccccc3c2CCN1C(=O)CCC(=O)N(C)C (stereo not given) | 17.6 | 2.2% | 22.9% | 44.1* | -2.7% | 0.2%
COc1cc(/C=C(\C#N)C(=O)Nc2cccnc2)ccc1OC(C)C | -2.6 | -1.3% | -22.4% | -6.6 | ? | 2.4%
CCN1/C(=C\C(=S)Nc2ccccc2)Sc2ccccc21 | 30.8* | 39.2% | -38.4% | 56.3* | 0.8% | -2.1%
CN=c1scc(-c2ccccc2F)n1/N=C/c1ccc[nH]1 | -22.5 | 4.2% | -23.5% | -38.6 | 6.9% | -8.0%
FC(F)C(F)(F)c1cc(-c2ccccc2)n[nH]1 | 19.7* | 7.8% | -18.7% | 29.0 | 1.9% | 0.9%
CCc1cc[n+](-c2nc3ccccc3nc2[N-]S(=O)(=O)c2ccc(Br)s2)cc1 | 13.0* | 20.9% | 27.3% | 43.9 | -4.0% | 4.3%
C=CCn1c2ccccc2c2nnc(SC(CC)C(=O)Nc3sc4c(c3C#N)CCCC4)nc21 (stereo not given) | 23.8* | 22.2% | -28.6% | 6.9 | -6.0% | -6.1%
O=C(NCc1cccs1)c1cnc(Cl)c(Cl)c1 | 29.9* | -4.3% | -7.6%[11.4 µM] | 45.0* | ? | 0.9%
COc1ccc(-n2nc(C(=O)NCC(=O)N3CCN(c4ccccc4F)CC3)c3ccccc3c2=O)cc1OC | 24.6* | -4.2% | 24.4% | 22.1 | 3.7% | 0.6%
Cc1ccc2c(CN(C)Cc3ccccc3)cc(=O)oc2c1C | 43.6* | -3.0% | -5.3% | 46.1* | 3.9% | -1.1%
COc1ccc(-n2nc(C(=O)NCC(=O)N3CCN(C)CC3)c3ccccc3c2=O)cc1 | 2.4 | 16.6% | -11.4% | -3.3 | ? | 0.6%
OCc1ccc(-c2ccc(-c3ccc(CO)s3)o2)s1 | 53.2* | nt | nt | 41.6* | nt | nt
Nc1c(C(=O)O)cnn1-c1ccc([N+](=O)[O-])cc1 | -2.8 | 6.4% | -2.7% | -17.5 | 2.5% | -6.6%
Cc1csc(NC(=O)Cc2ccccc2Cl)n1 | 39.8* | -8.3% | -23.4% | 110.3* | 2.0% | ?
CCOC(=O)c1cnn(-c2ccccc2)c1-n1cccc1C(=O)C(=O)Nc1ccccc1 | 21.3* | -7.8% | -1.6% | 43.1* | ? | -7.3%
O=C(O)c1cnc(-c2ccccc2)nc1Sc1ccccc1Cl | 1.5 | -3.9% | -21.2% | -4.5 | -6.7% | -2.8%
CCn1c(SCC(=O)NNC(=S)Nc2ccc(C)cc2)nnc1-c1ccc(Cl)cc1 | -2.1 | 65.2% | -21.9% | -6.4 | -1.7% | 0.2%
COc1ccc(S(=O)(=O)N2CCCC(C(=O)Nc3cccc(C(C)=O)c3)C2)cc1 (stereo not given) | -3.8 | 3.7% | -21.8% | -2.5 | ? | -5.6%
Cc1cc(NC(=O)CSc2ccc(F)cc2)no1 | 11.1 | 5.3% | -19.4% | 29.7 | ? | 1.7%
Cc1cc(C)cc(C(=O)Nc2cccc(NC(=O)c3ccco3)c2)c1 | 20.7* | -14.1% | -55.3% | 18.7 | -12.9% | -11.5%
